hcDAF-12 act: activates DAF-12 receptor from parasite H. contortus. activation, % at 6.8 µM. actives 1.4% (n = 370,000). HEK293 hcDAF-12 lit1-tk-luc reporter, luminescence; 0% DMSO, 100% Δ7-dafachronic acid. AID 652067;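 active = activation above the mean of all tested compounds plus 3 SD, cut at about 5.5% in these data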
DAX1 inh-1: blocks DAX1 repression of SF-1 activated StAR promoter. inhibition, % at 6.8 µM. actives 1.1% (n = 370,000). AID 652010. HEK293T StAR-luciferase reporter, SF-1/DAX-1 repression relief;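 active = inhibition above the mean over all tested compounds plus 3 SD, cut at about 3.6% in these data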;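 also: higher inhibition means more luminescence from relief of DAX-1 repression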
DAX1 inh-2: NR0B1 (DAX1) inhibition; actives 0.99% (n = 340,000); HEK293 Gal4-DAX1 luciferase reporter, luminescence; AID 504766; P51843; inhibition, % at 6.75 µM;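 active = inhibition above the mean over all tested compounds plus 3 SD, cut at about 4.2% in these data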;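 also: inhibition shows as a rise in luminescence from relieved DAX1 repression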
Target sequence (P51843 207-470 limits assumed): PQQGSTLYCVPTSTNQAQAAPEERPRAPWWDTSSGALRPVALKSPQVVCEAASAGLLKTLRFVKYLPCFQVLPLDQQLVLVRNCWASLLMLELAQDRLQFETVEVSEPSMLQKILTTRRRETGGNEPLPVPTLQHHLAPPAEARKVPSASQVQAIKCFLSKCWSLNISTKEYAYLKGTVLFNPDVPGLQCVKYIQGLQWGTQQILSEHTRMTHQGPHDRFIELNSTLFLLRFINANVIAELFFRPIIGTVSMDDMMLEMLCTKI
ssDAF-12 act: activates DAF-12 receptor from parasite S. stercoralis | HEK293 ssDAF-12/GRIP1 lit1-tk-luc reporter, luminescence; % of 3 µM dafachronic acid response | activation, % at 6.8 µM | actives 1% (n = 370,000) | AID 652126;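 active = activation above the mean over all tested compounds plus 3 SD, cut at about 0.9% in these data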
hgDAF-12 ag: hgDAF-12 agonism, primary luciferase screen | HEK293 GAL4-hgDAF12 UAS-luciferase reporter, agonist luminescence; normalized to butyrate control | activation, % at 6.8 µM | actives 1.8% (n = 370,000) | AID 687014;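 active = activation above a cutoff set at the mean of all screened compounds plus 3 SD, cut at about 10% in these data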
Hits are given with their value. A selection: hits, their analogues and other compounds. The true share with any hit is near 4.1%.

Results for COc1cccc(S(=O)(=O)N(C)C[C@@H]2Oc3ncc(Br)cc3C(=O)N([C@H](C)CO)C[C@@H]2C)c1 ?
hcDAF-12 act: inactive; DAX1 inh-1: inactive; ssDAF-12 act: 1.2; hgDAF-12 ag: inactive

What do the screens show for `Clc1ccccc1CSc1ncn(-c2ccccc2)n1`?
hcDAF-12 act: inactive; DAX1 inh-1: inactive; DAX1 inh-2: inactive; ssDAF-12 act: inactive; hgDAF-12 ag: 11

How did O=C(CSc1nnc(-c2ccccn2)n1-c1ccc(Cl)cc1)Nc1ccc2c(c1)OCCO2 do in these assays?
hcDAF-12 act: inactive; DAX1 inh-1: inactive; ssDAF-12 act: inactive; hgDAF-12 ag: inactive

What do the screens show for `COc1cccc(NC(=O)CN(C)C(=O)c2cc3c(s2)CCCCC3)c1`?
hcDAF-12 act: inactive; DAX1 inh-1: inactive; DAX1 inh-2: inactive; ssDAF-12 act: inactive; hgDAF-12 ag: inactive

How did O=C(Nc1ccc(Cl)cc1)c1ccco1 do in these assays?
hcDAF-12 act: inactive; DAX1 inh-1: inactive; DAX1 inh-2: 5.2; ssDAF-12 act: inactive; hgDAF-12 ag: inactive

What do the screens show for `CN1CCCN(S(=O)(=O)c2ccc3c(c2)n(C)c(=O)c(=O)n3C)CC1`?
hcDAF-12 act: inactive; DAX1 inh-1: inactive; ssDAF-12 act: inactive; hgDAF-12 ag: inactive

What do the screens show for `O=C(NCCCN1CCOCC1)c1ccccc1N1C(=O)[C@@H]2Cc3c([nH]c4ccccc34)C(c3ccccc3)N2C1=O` (some centres undefined)?
hcDAF-12 act: 5.8; DAX1 inh-1: inactive; ssDAF-12 act: inactive; hgDAF-12 ag: inactive

Results for Fc1ccc(-c2csc(-c3cccnc3)n2)cc1F ?
hcDAF-12 act: inactive; DAX1 inh-1: inactive; DAX1 inh-2: inactive; ssDAF-12 act: inactive; hgDAF-12 ag: inactive

Results for CC1CCN(C(=O)Cn2nnc(-c3cccs3)n2)CC1 ?
hcDAF-12 act: inactive; DAX1 inh-1: 3.6; DAX1 inh-2: 6.0; ssDAF-12 act: inactive; hgDAF-12 ag: inactive

What do the screens show for `Nc1nc2n[nH]nc2c(=O)[nH]1`?
hcDAF-12 act: inactive; DAX1 inh-1: inactive; DAX1 inh-2: inactive; ssDAF-12 act: 1.5; hgDAF-12 ag: inactive

How did CSc1ccc(C(=O)N2CCc3ccc(NC(=O)c4ccccn4)cc3C2)cc1 do in these assays?
hcDAF-12 act: inactive; DAX1 inh-1: inactive; DAX1 inh-2: inactive; ssDAF-12 act: inactive; hgDAF-12 ag: inactive

How did CN(C)c1cccc(/C=C2\CC3(OC(=O)C4CCCC4)CCCN2C3)c1 (centres undefined) do in these assays?
hcDAF-12 act: inactive; DAX1 inh-1: inactive; ssDAF-12 act: inactive; hgDAF-12 ag: inactive

How did Cc1ccc(S(=O)(=O)N2CCC(C(=O)NCc3cccs3)CC2)cc1 do in these assays?
hcDAF-12 act: inactive; DAX1 inh-1: inactive; ssDAF-12 act: inactive; hgDAF-12 ag: inactive

Results for COC(=O)c1ccc(OC)c(OC2CCCC2)c1 ?
hcDAF-12 act: inactive; DAX1 inh-1: inactive; DAX1 inh-2: 6.3; ssDAF-12 act: inactive; hgDAF-12 ag: inactive

How did O=C(Nc1nccs1)c1ccc2sc([C@H]3C[C@H](O)[C@@H](CO)O3)nc2c1 do in these assays?
hcDAF-12 act: inactive; DAX1 inh-1: inactive; ssDAF-12 act: inactive; hgDAF-12 ag: inactive

Results for O=c1c(Cl)c(Nc2cccc(Cl)c2)cnn1-c1nc2ccccc2s1 ?
hcDAF-12 act: 5.9; DAX1 inh-1: inactive; DAX1 inh-2: inactive; ssDAF-12 act: inactive; hgDAF-12 ag: inactive

How did Oc1ccc(Cl)cc1C1=NNC(c2cccs2)C1 (centres undefined) do in these assays?
hcDAF-12 act: 5.7; DAX1 inh-1: inactive; DAX1 inh-2: inactive; ssDAF-12 act: inactive; hgDAF-12 ag: 14.1

Results for COc1ccc(C(=O)/C=C\c2ccc(NC(=O)c3cccs3)cc2)cc1 ?
hcDAF-12 act: 6.5; DAX1 inh-1: inactive; DAX1 inh-2: inactive; ssDAF-12 act: inactive; hgDAF-12 ag: inactive

How did O=C(NCCO)c1nc2ccccc2s1 do in these assays?
hcDAF-12 act: inactive; DAX1 inh-1: inactive; DAX1 inh-2: inactive; ssDAF-12 act: 1.0; hgDAF-12 ag: inactive

How did Cc1cccc2cc(CN(Cc3ccccc3)C(=S)NCCCN(C)C)c(=O)[nH]c12 do in these assays?
hcDAF-12 act: inactive; DAX1 inh-1: inactive; DAX1 inh-2: 5.4; ssDAF-12 act: inactive; hgDAF-12 ag: inactive

Results for CCCCNC(=O)C[C@H]1C[C@@]2(C(=O)OCC)CCCC3=C2N(CCC3)C1=O ?
hcDAF-12 act: inactive; DAX1 inh-1: inactive; ssDAF-12 act: inactive; hgDAF-12 ag: inactive

Results for Cc1ccc(NC(=O)c2oc3ccccc3c2NC(=O)c2ccc3c(c2)OCO3)cc1 ?
hcDAF-12 act: inactive; DAX1 inh-1: inactive; DAX1 inh-2: inactive; ssDAF-12 act: 1.1; hgDAF-12 ag: inactive

Results for Cc1ccc(-c2csc3nc(-c4ccncc4)[nH]c(=O)c23)cc1 ?
hcDAF-12 act: inactive; DAX1 inh-1: inactive; DAX1 inh-2: inactive; ssDAF-12 act: inactive; hgDAF-12 ag: inactive

What do the screens show for `CCC1CCCCN1C(=O)CSc1nnc2nc(C)cc(C)n12` (centres undefined)?
hcDAF-12 act: inactive; DAX1 inh-1: 4.0; DAX1 inh-2: inactive; ssDAF-12 act: inactive; hgDAF-12 ag: inactive

What do the screens show for `O=c1c(/C=N/Nc2ccccc2)c(Sc2nnnn2-c2ccccc2)nc2ccccn12`?
hcDAF-12 act: 6.3; DAX1 inh-1: inactive; DAX1 inh-2: inactive; ssDAF-12 act: inactive; hgDAF-12 ag: 12

Results for CN1C(=O)c2cc(NC(=O)Nc3ccccc3F)ccc2OC[C@H]2O[C@@H](CC(=O)NCc3ccc(-c4ccccc4)cc3)CC[C@@H]21 ?
hcDAF-12 act: inactive; DAX1 inh-1: inactive; ssDAF-12 act: inactive; hgDAF-12 ag: inactive

How did Cc1cccc(C(=O)O/N=C(\N)c2ccc(Br)cc2)c1 do in these assays?
hcDAF-12 act: 6.1; DAX1 inh-1: inactive; DAX1 inh-2: inactive; ssDAF-12 act: inactive; hgDAF-12 ag: inactive

Results for CCOC(=O)Cc1csc(NS(=O)(=O)c2cccc([N+](=O)[O-])c2)n1 ?
hcDAF-12 act: inactive; DAX1 inh-1: inactive; DAX1 inh-2: inactive; ssDAF-12 act: inactive; hgDAF-12 ag: inactive

How did C[C@H]1[C@H](NC(=O)c2ccc(C(F)(F)F)cc2)CC[C@@]23CCCN2C(=O)CCC[C@@H]13 do in these assays?
hcDAF-12 act: inactive; ssDAF-12 act: inactive; hgDAF-12 ag: inactive

How did O=C(OCC(=O)N1CCc2ccccc21)c1ccccc1F do in these assays?
hcDAF-12 act: inactive; DAX1 inh-1: inactive; DAX1 inh-2: inactive; ssDAF-12 act: inactive; hgDAF-12 ag: inactive

What do the screens show for `COCc1cc(N2CCN(C(=O)OC(C)(C)C)C[C@H]2C)ccc1N1CC[C@H](O)C1`?
hcDAF-12 act: inactive; DAX1 inh-1: inactive; ssDAF-12 act: inactive; hgDAF-12 ag: inactive

What do the screens show for `O=[N+]([O-])c1cccc(-n2nnnc2CNCc2ccccc2)c1`?
hcDAF-12 act: inactive; DAX1 inh-1: inactive; DAX1 inh-2: 5.7; ssDAF-12 act: inactive; hgDAF-12 ag: inactive

Results for c1ccc(-c2cccc3[nH]cc(-c4ccccc4)c23)cc1 ?
hcDAF-12 act: inactive; DAX1 inh-1: inactive; ssDAF-12 act: inactive; hgDAF-12 ag: inactive

Results for Clc1ccc(OCCn2ccnc2)c(Br)c1 ?
hcDAF-12 act: inactive; DAX1 inh-1: inactive; DAX1 inh-2: inactive; ssDAF-12 act: inactive; hgDAF-12 ag: inactive

Screening data (PubChem)
